Hits are enriched below; roughly 10% of the tested compounds scored in any of these assays.
JMJD2A Tudor inh – qHTS Assay for Inhibitors of JMJD2A-Tudor Domain; Lysine-specific demethylase 4A (Homo sapiens), O75164; AlphaScreen JMJD2A-Tudor / H3K4me3 peptide binding; Potency, µM (top dose mostly 114 µM), without a hit: at the highest dose activity change, negative = inhibition, actives largely listed as inhibitors; actives 4.4% (n = 390,000); AID 504339, 2011; also: % is scaled to controls: 0 for no effect and ±100 for the full control effect; nearly all actives have a fitted effect of over 50% in size
GLS inhibitor – qHTS for Inhibitors of Glutaminase (GLS); Potency, µM (series often up to 45.5 µM), inactives show at the highest dose activity change, negative = inhibition, actives largely listed as inhibitors; GLS enzymatic activity, qHTS titration; Glutaminase kidney isoform, mitochondrial (Homo sapiens), O94925; actives 0.21% (n = 410,000); AID 624170, 2012; also: % is scaled to controls: 0 for no effect and ±100 for the full control effect
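hKGA in 45 mM KH2PO4 pH 8.2, 0.02% Tween-20 with pin-transferred compounds; 1 mM L-glutamine (stock) plus glutamate oxidase/HRP/Amplex Red coupling added. Fluorescence read initially and after 30 min at RT.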
HP1b chromo inh – HTS for Inhibitors of HP1-beta Chromodomain Interactions with Methylated Histone Tails | Chromobox protein homolog 1 (Homo sapiens), P83916 | AlphaScreen HP1-beta / biotin-H3K9me3 peptide binding | Potency, µM (highest dose often 114 µM), for inactives: at the highest dose activity change, negative = inhibition, most hits filed as inhibitors | actives 0.56% (n = 390,000); also: nearly all actives have a fitted effect of over 70% in size
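AlphaScreen: HP1-beta (50 nM) preformed 30 min with biotin-H3(1-18)K9me3 peptide (50 nM) in PBS pH 7.4, 0.01% Tween-20. Compound added for 30 min at RT, then streptavidin donor/nickel chelate acceptor beads (10 ug/mL) for 30 min.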
G9a block – qHTS Assay for Inhibitors of Histone Lysine Methyltransferase G9a; Histone-lysine N-methyltransferase EHMT2 (Homo sapiens), Q96KQ7; G9a H3K9 monomethylation, AlphaScreen, 2 h; AID 504332, 2011; Potency, µM (top dose mostly 102 µM), for the others: at the highest dose activity, negative = inhibition, usual class: inhibitors; actives 8.8% (n = 350,000); also: % is scaled to controls: 0 for no effect and ±100 for the full control effect; nearly all actives have a fitted effect of over 75% in size
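Enzyme 20 nM + cpd, 15 min RT; add b-H3K9 pep 500 nM / SAM 20 uM; 2 h RT; anti-H3K9me1 Ab 0.5 ug/mL + SA donor / anti-rabbit acceptor beads 20 ug/mL each, 10 min; AlphaScreen read.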
BAZ2B block – qHTS Assay for Inhibitors of BAZ2B; AlphaScreen BAZ2B-H3K14Ac peptide displacement; Bromodomain adjacent to zinc finger domain protein 2B (Homo sapiens), Q9UIF8; actives 4.4% (n = 360,000); Potency, µM (top dose mostly 114 µM), inactives show at the top dose activity change, negative = inhibition, usual class: inhibitors; also: % is scaled to controls: 0 for no effect and ±100 for the full control effect; nearly all actives have a fitted effect of over 60% in size
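Protein-peptide AlphaScreen: BAZ2B 50 nM, b-H3K14Ac 50 nM, 1x PBS pH 7.4 + 0.01% Tween-20. Preincubation 30 min RT; cpd 30 min RT (top 110 uM); beads 20 min RT, light-protected.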
L3MBTL1 inh – qHTS Assay for the Inhibitors of L3MBTL1; AID 485360, 2010; actives 0.66% (n = 230,000); Lethal(3)malignant brain tumor-like protein 1 (Homo sapiens), Q9Y468; Potency, µM (series often up to 57.1 µM), without a hit: at the top dose activity, negative = inhibition, usual class: inhibitors; AlphaScreen L3MBTL1–H3K9me1 peptide binding; also: % is scaled to controls: 0 for no effect and ±100 for the full control effect; nearly all actives have a fitted effect of over 60% in size
Target sequence (Q9Y468 whole entry, looked up): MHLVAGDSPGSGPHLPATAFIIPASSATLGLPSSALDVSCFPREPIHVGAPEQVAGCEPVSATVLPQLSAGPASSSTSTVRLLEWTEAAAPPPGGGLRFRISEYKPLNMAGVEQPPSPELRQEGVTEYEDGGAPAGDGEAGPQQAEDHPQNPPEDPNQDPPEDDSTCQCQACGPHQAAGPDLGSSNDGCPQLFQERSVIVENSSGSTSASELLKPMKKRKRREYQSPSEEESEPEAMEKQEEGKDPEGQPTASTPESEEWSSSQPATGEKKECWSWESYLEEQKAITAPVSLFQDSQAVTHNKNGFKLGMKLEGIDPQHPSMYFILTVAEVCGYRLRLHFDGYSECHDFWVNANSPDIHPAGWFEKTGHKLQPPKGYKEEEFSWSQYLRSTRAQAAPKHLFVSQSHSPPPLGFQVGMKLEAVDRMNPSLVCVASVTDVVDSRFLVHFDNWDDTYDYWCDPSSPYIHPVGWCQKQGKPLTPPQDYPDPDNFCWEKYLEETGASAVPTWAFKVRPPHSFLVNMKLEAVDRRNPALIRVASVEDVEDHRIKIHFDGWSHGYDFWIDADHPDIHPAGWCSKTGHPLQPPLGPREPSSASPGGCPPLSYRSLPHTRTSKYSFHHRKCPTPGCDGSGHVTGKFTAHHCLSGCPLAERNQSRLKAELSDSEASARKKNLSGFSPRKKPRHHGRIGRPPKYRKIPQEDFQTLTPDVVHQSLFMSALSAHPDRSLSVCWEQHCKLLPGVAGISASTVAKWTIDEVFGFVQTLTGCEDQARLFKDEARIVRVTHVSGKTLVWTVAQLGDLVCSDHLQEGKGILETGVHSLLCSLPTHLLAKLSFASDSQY
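AlphaScreen proximity signal between nickel-chelate acceptor and streptavidin donor beads (final 10 ug/mL) reports binding of 50 nM L3MBTL1 to 75 nM biotin-H3 K9me1 peptide; complex incubated with compounds 30 min at room temperature; cefsulodin titration as control.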
Numbers without * were called inactive; ? = inconclusive; · = no result given; ! = a repeat was not active; [ ] = dose if it differs, or a comment. Calls follow the shape of the dose curve; as a rule, active = well fitted curve in the direction sought with a large enough effect; inconclusive = small, poorly fitted or top-dose-only effect, or another doubt; inactive = no such curve, though single readings can be large; an effect the other way counts as inactive or inconclusive. Potency is read from the fitted curve at half-maximal effect.

SMILES	JMJD2A Tudor inh	GLS inhibitor	HP1b chromo inh	G9a block	BAZ2B block	L3MBTL1 inh
Cc1ccc(CN2CCC(C(=O)NCCC(C)C)CC2)o1	44.7µM*	-2.3%	?	31.6µM*	?	-1.8%
CCOc1ccc(CN2CCNC(=O)C2CC(=O)NC2CCOCC2)cc1 (configuration not stated)	-4.4%	-0.8%	47.4%	81.4%	0.1%	·
CCOC(=O)Cn1c(=O)n(C2CCCCC2)c2nc(-c3c(F)cccc3Cl)nc(C(N)=O)c21	?	-14.1%	13.5%[57 µM]	10.5%[59 µM]	-30.0%	·
CCOc1cc(CN2CCN(S(=O)(=O)Cc3ccccc3)CC2)ccc1OC	-5.5%	-4.0%	8.6%	15.8%	-0.2%	·
Cc1coc2cc3oc(=O)c(CC(=O)NCc4cccc(Cl)c4)c(C)c3cc12	-12.6%	-12.3%	16.0%	-32.5%[59 µM]	-4.0%	·
COc1ccc(NC(=O)c2cc(-c3ccccc3)nc3c2cnn3C(C)C)cc1	79.4µM*	-13.5%	?	22.1%[2.33 µM]	-2.8%	5.7%
Cc1cc2ccccn2c1C(=O)c1ccccc1Br	-13.3%	-11.9%	17.2%	?	-17.9%	·
CS(=O)(=O)N(Cc1ccccc1)c1ccc(C(=O)Nc2ccc(Cl)cc2)cc1	-4.9%	5.0%	42.1%	7.2%[59 µM]	5.0%	·
O=S(=O)(c1cccc(F)c1)N1CCC(c2nc3ccccc3s2)CC1	-18.2%	0.9%	-11.5%	-25.2%[59 µM]	-7.1%	·
Cc1nc2ccn(Cc3cccnc3)c(=O)c2cc1C(=O)NCc1ccc(Cl)cc1	-17.3%	-0.5%	25.6%	10.3%[59 µM]	-9.7%	·
CCCc1[nH]nc2c1C(c1cc(OC)ccc1F)C(C#N)=C(N)O2 (configuration not stated)	-6.6%	6.6%	10.7%	39.8µM*	?	-0.5%
Fc1ccc(-c2n[nH]c(=S)n2-c2ccc3c(c2)OCCO3)cc1	2.82µM*	-1.5%	?	·	-23.2%	1.5%
NC(=S)N=Nc1c(O)n(CCCl)c2ccc(Br)cc12	-24.1%	-2.6%	5.2%	-6.7%	?	-21.9%
CC(C)(C)c1ccc(C(=O)NNc2cc(N3CCOCC3)nc(N3CCOCC3)n2)cc1	-29.1%[57.1 µM]	-8.7%	27.0%	-15.3%[12.7 µM]	?	-8.0%
S=c1[nH]c2cnccc2n1Cc1ccccc1	17.8µM*	-1.1%	11.1%	7.08µM*	-17.6%	·
CCCN1CCN(c2ncc3c(n2)CCN(Cc2ccc(OC)c(OC)c2OC)C3)CC1	-14.2%	9.6%	43.9%	-7.4%[12.7 µM]	-38.6%	·
CCOc1ccccc1C1C(C(=O)Nc2ccccc2)=C(C)Nc2c(C(=O)Nc3ccc(F)cc3)cnn21 (configuration not stated)	-26.3%	8.9%	5.4%	-27.1%[59 µM]	-8.9%	·
CCN(C(=O)c1cc2cc(Br)cc(OC)c2oc1=O)c1ccccc1	-16.8%	3.6%	10.9%	-2.8%[59 µM]	-13.8%	·
O=C(Nc1ccccc1)N1CCCC2(CCN(C(=O)c3cc(C(F)(F)F)cc(C(F)(F)F)c3)CC2)C1	·	·	·	0.5%[12.7 µM]	·	·
CCOC(=O)c1ccc(CN(Cc2ccc(F)cc2)S(=O)(=O)c2ccc(F)c(C(=O)Nc3ccc(Cl)cc3F)c2)cc1	2.8%	8.6%	38.9%	-4.6%[59 µM]	7.3%	·
CC(=O)c1cc(-c2ccccc2)n(CC(=O)N2CCN(C3CCCC3)CC2)c1C	11.6%[11.4 µM]	-9.9%	-13.5%	6.8%[12.7 µM]	50.1µM*	-6.3%
COc1ccc(CN2CCNC(=O)C2CC(=O)NCCc2cnccn2)cc1C (configuration not stated)	-9.7%	-7.2%	38.6%	79.4µM*	-23.1%	·
COc1ccc(CNC(=O)Cn2ccc3cc(S(=O)(=O)N4CCCCCC4)ccc32)cc1OC	-23.1%	-4.5%	2.8%	-1.6%[59 µM]	-8.1%	·
Cc1ccc(Nc2cc(C(=O)NC3CCCC3)c3ccccc3n2)cc1C	-5.8%	4.5%	18.0%	5.0%[59 µM]	5.8%	·
N#Cc1cnc(NN)nc1	0.794µM*	?	?	50.1µM*	22.4µM*	?
SMILES	JMJD2A Tudor inh	GLS inhibitor	HP1b chromo inh	G9a block	BAZ2B block	L3MBTL1 inh
COc1ccc(NC(=O)CN(C)CC(=O)NC2CCCCC2C)cc1 (configuration not stated)	-4.5%	1.4%	40.7%	28.2µM*	9.7%	3.3%
O=C(CNCc1cccc2ccccc12)Nc1ccccc1[N+](=O)[O-]	?	-6.6%	?	50.1µM*	?	?
O=C(Cn1cc(SCc2cccc(Cl)c2)c2ccccc21)N1CCOCC1	-11.4%	0.8%	30.7%	31.6µM*!	-22.1%	-2.8%
CO[C@@]1(NC(=O)CSC[C@@H](N)C(=O)O)C(=O)N2C(C(=O)O)=C(CSc3nnnn3C)CS[C@@H]21	·	22.6%	·	·	·	·
COc1ccc(/C=C(\C#N)C(=O)Nc2cccc3ncccc23)cc1OC	-3.7%	-2.4%	12.0%	?	-28.4%	·
COc1ccc(OCc2ccc(-c3nc(C#N)c(N4CCN(C)CC4)o3)o2)cc1	56.2µM*	1.1%	?	17.8µM*	31.6µM*	·
COc1ccccc1NC(=O)CSc1nc(O)c(C/C=C/c2ccccc2)c(=O)[nH]1	-8.3%	16.3%	16.1%	-34.1%[59 µM]	-4.0%	·
Clc1cccc(CNc2cc(-c3ccccc3)nc3nncn23)c1	-1.3%	-8.8%	37.2%	4.5%[59 µM]	3.3%	·
O=C(c1ccccc1)c1c[nH]c(C(=O)NNc2ccccc2)c1	-9.0%[11.4 µM]	-19.7%	25.3%	10µM*	-20.5%	2.7%
Fc1ccc(C(OCCCc2cnc[nH]2)c2ccc(F)cc2)cc1	·	·	·	44.7µM*!	·	·
CCOc1ccc(Cc2nn[nH]n2)cc1	-12.3%[11.4 µM]	6.2%	22.0%	?	5.5%	3.2%
CCc1ccc(CNC(=O)CSCc2cnn(-c3ccccc3)c2-n2cccc2)cc1	-2.0%	1.7%	48.6%	13.7%[59 µM]	32.5%	·
O=C(CN1C(=O)COc2ccc(S(=O)(=O)N3CCCCCC3)cc21)N1CCN(c2ccc(Cl)cc2)CC1	?	5.1%	49.0%	2.3%[59 µM]	-2.4%	·
COc1ccc(NC(=O)c2ccc(Cn3cc(Cl)cn3)cc2)cc1	-6.4%	9.7%	41.0%	·	4.9%	37.5%
O=C(CSc1nc2scc(-c3ccccc3)c2c(=O)[nH]1)Nc1ccccc1	-25.0%	0.7%	32.0%	·	-0.2%	·
COc1ccc(Cl)cc1N(C)C(=O)Cn1cnc2sc(C)c(S(=O)(=O)N3CCN(c4ncccn4)CC3)c2c1=O	-22.9%	-7.9%	0.6%	?	-6.9%	·
